# Measured values taken from paper PMC7862700, “An all-to-all approach to the identification of sequence-specific readers for epigenetic DNA modifications on cytosine”.
# Tests used:
# Experiment in all cases: DAPPL (digital affinity profiling via proximity ligation, sequencing); 10 mM Tris-HCl pH 7.5, 50 mM NaCl, 1 mM DTT, 4% glycerol, room temperature, 30 min; GST-TFs on glutathione beads, 16-mer random dsDNA library, 0.1% formaldehyde crosslink after washing; high values mean tight binding
# FLI1 = target: T1, FLI1 (Homo sapiens, UniProt Q01543 1-452); conditions: protein: recombinant; tags: N-terminal GST; dsDNA, one strand shown
# T1 sequence: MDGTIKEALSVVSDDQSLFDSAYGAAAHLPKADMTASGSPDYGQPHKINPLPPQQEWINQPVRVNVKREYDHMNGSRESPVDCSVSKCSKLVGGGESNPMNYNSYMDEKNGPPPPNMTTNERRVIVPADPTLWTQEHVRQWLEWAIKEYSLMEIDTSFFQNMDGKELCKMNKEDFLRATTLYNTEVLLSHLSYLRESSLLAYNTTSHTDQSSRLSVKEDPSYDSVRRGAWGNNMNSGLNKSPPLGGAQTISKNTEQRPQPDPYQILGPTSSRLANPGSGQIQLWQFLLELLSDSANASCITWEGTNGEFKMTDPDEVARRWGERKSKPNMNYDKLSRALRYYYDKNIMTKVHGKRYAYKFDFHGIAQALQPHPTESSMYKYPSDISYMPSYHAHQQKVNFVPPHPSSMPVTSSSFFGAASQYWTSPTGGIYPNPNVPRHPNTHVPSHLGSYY
# Summary of the method: (§1)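 Human transcription factors fused to GST were expressed in yeast, captured on glutathione beads, given DNA barcodes and pooled with a GST-only negative control. Pools were incubated with 200 nmole of a 16-mer random double-stranded DNA library in Tris/NaCl/DTT/glycerol buffer at room temperature for 30 min. They were then washed, crosslinked with 0.1% formaldehyde, proximity-ligated (BsaI/T4 ligase, 1 h, 37 °C), PCR-amplified and sequenced on an Illumina NextSeq500. Binding signal is each 6-mer's read frequency for a factor divided by its frequency for the GST control.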
# ELK1 = target: T2, ELK1 (Homo sapiens, UniProt P19419 1-428); conditions: protein: recombinant; tags: N-terminal GST; dsDNA, one strand shown
# T2 sequence: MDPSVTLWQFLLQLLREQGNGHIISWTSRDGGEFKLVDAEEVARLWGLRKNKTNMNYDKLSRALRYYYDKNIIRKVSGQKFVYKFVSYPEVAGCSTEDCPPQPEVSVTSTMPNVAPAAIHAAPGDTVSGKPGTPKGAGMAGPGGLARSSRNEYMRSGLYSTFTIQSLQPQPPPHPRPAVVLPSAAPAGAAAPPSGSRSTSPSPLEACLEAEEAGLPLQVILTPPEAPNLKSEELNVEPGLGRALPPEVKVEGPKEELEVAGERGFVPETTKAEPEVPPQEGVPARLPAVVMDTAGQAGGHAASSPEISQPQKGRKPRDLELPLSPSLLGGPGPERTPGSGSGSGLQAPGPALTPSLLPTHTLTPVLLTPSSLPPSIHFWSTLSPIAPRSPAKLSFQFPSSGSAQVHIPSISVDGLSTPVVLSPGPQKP
# Summary of the method: as §1
# GABPA = target: T3, GABPA (Homo sapiens, UniProt Q06546 1-454); conditions: protein: recombinant; tags: N-terminal GST; dsDNA, one strand shown
# T3 sequence: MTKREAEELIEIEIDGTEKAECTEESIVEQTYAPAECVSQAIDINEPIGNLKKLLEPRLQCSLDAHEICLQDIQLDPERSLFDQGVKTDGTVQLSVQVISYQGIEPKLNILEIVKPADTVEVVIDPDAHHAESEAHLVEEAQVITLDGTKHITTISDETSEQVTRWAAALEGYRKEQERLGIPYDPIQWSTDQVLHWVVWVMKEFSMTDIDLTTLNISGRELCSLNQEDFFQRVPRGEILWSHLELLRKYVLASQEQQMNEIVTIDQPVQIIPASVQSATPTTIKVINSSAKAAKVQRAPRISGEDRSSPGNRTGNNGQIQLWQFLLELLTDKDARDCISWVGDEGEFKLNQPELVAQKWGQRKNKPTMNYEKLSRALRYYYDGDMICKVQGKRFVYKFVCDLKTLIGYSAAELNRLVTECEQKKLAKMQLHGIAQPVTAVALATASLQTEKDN
# Summary of the method: as §1
# ERG = target: T4, ERG (Homo sapiens, UniProt P11308 1-479); conditions: protein: recombinant; tags: N-terminal GST; dsDNA, one strand shown
# T4 sequence: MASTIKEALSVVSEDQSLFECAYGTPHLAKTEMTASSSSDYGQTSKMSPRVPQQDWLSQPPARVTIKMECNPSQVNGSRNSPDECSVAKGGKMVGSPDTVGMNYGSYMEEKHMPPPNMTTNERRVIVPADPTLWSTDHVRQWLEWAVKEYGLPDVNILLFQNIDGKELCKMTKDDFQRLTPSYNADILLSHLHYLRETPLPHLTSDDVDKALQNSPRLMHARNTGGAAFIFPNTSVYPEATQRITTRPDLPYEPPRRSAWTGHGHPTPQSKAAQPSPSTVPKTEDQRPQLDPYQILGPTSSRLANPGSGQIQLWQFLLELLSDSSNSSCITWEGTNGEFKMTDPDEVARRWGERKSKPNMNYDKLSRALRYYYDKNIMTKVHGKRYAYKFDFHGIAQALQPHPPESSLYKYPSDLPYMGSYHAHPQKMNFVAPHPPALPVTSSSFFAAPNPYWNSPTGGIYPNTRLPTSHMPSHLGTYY
# Summary of the method: as §1
# ELF1 = ELF1 (Homo sapiens, UniProt P32519 1-619); conditions: protein: recombinant; tags: N-terminal GST; dsDNA, one strand shown
# ELF1, sequence (P32519 whole entry): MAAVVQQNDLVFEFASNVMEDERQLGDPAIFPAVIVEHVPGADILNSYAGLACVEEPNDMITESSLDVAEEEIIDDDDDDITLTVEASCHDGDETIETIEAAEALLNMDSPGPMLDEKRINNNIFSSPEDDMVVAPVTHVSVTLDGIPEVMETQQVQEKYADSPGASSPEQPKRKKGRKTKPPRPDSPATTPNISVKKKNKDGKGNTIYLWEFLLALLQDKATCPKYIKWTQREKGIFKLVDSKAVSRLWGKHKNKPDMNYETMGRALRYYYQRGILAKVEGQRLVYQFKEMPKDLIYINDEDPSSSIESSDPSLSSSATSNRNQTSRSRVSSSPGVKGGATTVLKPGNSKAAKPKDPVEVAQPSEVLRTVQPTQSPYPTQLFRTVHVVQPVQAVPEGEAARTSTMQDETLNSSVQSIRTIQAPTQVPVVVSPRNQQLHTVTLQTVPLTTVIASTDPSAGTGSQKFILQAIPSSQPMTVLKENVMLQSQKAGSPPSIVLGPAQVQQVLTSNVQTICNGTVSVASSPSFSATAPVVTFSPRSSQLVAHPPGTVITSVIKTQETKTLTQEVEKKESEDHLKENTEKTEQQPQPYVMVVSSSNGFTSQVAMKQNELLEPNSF
# Summary of the method: as §1
# EHF = target: T5, EHF (Homo sapiens, UniProt Q9NZC4 1-300); conditions: protein: recombinant; tags: N-terminal GST; dsDNA, one strand shown
# T5 sequence: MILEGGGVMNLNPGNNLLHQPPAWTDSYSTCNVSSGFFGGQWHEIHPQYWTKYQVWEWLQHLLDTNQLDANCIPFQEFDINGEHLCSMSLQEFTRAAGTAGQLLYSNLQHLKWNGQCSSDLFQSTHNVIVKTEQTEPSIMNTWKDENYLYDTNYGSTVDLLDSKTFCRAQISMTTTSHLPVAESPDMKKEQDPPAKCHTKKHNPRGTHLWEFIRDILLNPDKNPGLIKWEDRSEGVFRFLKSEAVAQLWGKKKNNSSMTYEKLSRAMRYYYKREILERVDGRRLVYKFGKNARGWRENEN
# Summary of the method: as §1
# SPI1 = SPI1 (Homo sapiens, UniProt P17947 1-270); conditions: protein: recombinant; tags: N-terminal GST; dsDNA, one strand shown
# Summary of the method: as §1
# SPIB = SPIB (Homo sapiens, UniProt Q01892 1-262); conditions: protein: recombinant; tags: N-terminal GST; dsDNA, one strand shown
# SPIB, sequence (Q01892 whole entry): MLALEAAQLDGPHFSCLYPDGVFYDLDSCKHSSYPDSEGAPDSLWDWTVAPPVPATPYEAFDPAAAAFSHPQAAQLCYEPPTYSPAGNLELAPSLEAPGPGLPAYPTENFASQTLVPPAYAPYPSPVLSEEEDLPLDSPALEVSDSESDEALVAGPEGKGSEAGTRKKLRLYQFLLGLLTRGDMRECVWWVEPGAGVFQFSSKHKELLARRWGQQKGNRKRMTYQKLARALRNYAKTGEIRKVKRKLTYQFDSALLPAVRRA
# Summary of the method: as §1
# ELK3 = target: T6, ELK3 (Homo sapiens, UniProt P41970 1-407); conditions: protein: recombinant; tags: N-terminal GST; dsDNA, one strand shown
# T6 sequence: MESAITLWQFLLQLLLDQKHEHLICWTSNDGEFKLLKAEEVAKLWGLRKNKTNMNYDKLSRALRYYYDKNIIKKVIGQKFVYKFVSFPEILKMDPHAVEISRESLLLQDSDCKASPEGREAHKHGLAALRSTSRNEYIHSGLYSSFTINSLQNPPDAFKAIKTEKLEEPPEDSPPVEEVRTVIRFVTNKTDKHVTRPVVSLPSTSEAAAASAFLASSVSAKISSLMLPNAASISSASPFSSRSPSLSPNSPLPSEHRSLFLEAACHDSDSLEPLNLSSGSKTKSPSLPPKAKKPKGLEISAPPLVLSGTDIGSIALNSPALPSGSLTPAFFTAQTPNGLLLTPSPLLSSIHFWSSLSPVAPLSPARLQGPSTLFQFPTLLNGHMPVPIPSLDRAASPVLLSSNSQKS
# Summary of the method: as §1
# FEV = target: T7, FEV (Homo sapiens, UniProt Q99581 1-238); conditions: protein: recombinant; tags: N-terminal GST; dsDNA, one strand shown
# T7 sequence: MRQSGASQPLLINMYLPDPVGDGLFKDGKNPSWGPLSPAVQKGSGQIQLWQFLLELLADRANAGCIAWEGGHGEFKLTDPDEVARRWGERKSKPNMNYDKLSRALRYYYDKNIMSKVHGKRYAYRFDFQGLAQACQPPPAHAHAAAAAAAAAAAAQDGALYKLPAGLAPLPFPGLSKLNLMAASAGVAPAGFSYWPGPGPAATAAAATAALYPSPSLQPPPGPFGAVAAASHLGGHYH
# Summary of the method: as §1
# ETV5 = ETV5 (Homo sapiens, UniProt P41161 1-510); conditions: protein: recombinant; tags: N-terminal GST; dsDNA, one strand shown
# ETV5, sequence (P41161 whole entry): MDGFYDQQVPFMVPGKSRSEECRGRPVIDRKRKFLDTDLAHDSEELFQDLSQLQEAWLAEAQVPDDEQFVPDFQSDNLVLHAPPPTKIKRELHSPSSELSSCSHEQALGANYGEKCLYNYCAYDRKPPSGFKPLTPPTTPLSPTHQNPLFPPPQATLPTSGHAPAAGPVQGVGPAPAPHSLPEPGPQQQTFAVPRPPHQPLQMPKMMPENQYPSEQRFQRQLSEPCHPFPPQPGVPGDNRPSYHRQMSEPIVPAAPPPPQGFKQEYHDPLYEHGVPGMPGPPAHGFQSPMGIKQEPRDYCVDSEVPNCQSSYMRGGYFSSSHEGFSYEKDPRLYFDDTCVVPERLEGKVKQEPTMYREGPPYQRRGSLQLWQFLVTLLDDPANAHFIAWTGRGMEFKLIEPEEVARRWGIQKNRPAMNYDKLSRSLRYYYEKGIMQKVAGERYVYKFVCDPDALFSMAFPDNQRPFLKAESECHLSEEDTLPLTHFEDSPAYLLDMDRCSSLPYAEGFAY
# Summary of the method: as §1
# HSF1 = HSF1 (Homo sapiens, UniProt Q00613 1-529); conditions: protein: recombinant; tags: N-terminal GST; chain copies: 3; dsDNA, one strand shown
# HSF1, sequence (Q00613 whole entry): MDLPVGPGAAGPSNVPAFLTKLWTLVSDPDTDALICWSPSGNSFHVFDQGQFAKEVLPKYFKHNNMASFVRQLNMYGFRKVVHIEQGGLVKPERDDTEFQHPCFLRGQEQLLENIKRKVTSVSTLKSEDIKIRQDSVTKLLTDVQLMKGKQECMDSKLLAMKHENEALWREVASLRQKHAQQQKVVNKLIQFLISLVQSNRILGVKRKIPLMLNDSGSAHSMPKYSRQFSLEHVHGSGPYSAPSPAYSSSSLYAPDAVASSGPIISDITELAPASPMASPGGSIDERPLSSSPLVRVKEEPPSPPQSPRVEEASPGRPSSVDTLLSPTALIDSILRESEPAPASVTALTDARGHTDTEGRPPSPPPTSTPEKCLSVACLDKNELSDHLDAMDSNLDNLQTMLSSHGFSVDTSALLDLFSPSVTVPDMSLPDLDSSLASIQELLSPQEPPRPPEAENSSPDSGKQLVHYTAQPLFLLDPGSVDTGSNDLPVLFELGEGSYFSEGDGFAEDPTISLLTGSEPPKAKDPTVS
# Summary of the method: as §1
# SPIC = target: T8, SPIC (Homo sapiens, UniProt Q8N5J4 1-248); conditions: protein: recombinant; tags: N-terminal GST; dsDNA, one strand shown
# T8 sequence: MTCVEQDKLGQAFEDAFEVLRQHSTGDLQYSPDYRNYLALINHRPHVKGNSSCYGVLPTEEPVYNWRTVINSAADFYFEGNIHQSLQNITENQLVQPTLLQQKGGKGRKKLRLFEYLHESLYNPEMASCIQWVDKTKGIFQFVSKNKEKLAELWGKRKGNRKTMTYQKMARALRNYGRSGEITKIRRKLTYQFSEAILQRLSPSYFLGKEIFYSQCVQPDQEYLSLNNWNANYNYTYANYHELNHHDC
# Summary of the method: as §1
# ELF4 = ELF4 (Homo sapiens, UniProt Q99607 1-663); conditions: protein: recombinant; tags: N-terminal GST; dsDNA, one strand shown
# ELF4, sequence (Q99607 whole entry): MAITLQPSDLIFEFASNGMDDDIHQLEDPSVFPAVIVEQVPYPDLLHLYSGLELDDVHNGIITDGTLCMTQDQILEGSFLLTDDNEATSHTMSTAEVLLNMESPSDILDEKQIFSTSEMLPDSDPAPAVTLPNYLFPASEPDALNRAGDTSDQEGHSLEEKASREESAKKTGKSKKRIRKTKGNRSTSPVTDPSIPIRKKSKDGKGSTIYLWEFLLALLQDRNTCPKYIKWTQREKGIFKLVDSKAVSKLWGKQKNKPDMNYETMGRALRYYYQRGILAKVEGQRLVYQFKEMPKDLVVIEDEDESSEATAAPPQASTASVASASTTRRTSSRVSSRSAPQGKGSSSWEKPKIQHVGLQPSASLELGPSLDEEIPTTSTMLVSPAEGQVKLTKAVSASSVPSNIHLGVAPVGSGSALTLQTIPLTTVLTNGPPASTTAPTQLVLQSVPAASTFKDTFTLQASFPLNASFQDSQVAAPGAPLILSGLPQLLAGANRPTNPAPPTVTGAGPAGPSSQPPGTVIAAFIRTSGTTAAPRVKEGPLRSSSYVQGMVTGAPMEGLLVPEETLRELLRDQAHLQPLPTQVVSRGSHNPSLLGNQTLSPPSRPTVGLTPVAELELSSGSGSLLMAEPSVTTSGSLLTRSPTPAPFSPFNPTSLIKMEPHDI
# Summary of the method: as §1
# ELK4 = target: T9, ELK4 (Homo sapiens, UniProt P28324-2 1-405); conditions: protein: recombinant; tags: N-terminal GST; dsDNA, one strand shown
# T9 sequence: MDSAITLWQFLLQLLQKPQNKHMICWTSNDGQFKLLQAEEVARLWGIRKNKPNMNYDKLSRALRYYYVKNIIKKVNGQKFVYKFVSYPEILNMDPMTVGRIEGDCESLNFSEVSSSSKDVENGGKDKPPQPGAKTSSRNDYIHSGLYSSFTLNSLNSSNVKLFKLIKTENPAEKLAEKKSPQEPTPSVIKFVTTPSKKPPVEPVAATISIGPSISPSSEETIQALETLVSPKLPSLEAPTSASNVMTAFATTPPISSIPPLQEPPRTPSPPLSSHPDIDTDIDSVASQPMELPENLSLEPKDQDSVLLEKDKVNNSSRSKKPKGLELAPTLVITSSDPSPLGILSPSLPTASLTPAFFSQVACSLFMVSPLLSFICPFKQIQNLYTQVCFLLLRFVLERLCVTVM
# Summary of the method: as §1
# ETV2 = target: T10, ETV2 (Homo sapiens, UniProt O00321 1-342); conditions: protein: recombinant; tags: N-terminal GST; dsDNA, one strand shown
# T10 sequence: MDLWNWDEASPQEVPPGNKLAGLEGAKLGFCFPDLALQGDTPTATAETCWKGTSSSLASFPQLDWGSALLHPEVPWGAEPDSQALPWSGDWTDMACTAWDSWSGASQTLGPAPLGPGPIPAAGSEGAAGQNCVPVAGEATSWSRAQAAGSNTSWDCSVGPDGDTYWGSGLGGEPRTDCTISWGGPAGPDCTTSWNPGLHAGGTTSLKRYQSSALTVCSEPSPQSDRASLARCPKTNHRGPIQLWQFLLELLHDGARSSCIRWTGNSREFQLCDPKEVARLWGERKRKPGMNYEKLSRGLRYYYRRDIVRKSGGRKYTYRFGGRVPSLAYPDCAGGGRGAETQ
# Summary of the method: as §1
# ELF3 = target: T11, ELF3 (Homo sapiens, UniProt P78545 1-371); conditions: protein: recombinant; tags: N-terminal GST; dsDNA, one strand shown
# T11 sequence: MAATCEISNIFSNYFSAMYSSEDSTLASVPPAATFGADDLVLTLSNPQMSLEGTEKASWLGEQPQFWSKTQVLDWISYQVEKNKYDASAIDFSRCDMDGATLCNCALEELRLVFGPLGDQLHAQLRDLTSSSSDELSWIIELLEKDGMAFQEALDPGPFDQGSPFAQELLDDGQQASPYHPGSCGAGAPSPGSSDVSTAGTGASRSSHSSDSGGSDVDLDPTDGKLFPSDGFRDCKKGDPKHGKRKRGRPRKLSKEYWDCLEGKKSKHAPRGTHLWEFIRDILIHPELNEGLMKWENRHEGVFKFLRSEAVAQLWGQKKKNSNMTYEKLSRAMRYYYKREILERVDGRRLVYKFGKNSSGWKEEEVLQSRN
# Summary of the method: as §1
# CRX = CRX (Homo sapiens, UniProt O43186 1-299); conditions: protein: recombinant; tags: N-terminal GST; dsDNA, one strand shown
# CRX, sequence (O43186 whole entry): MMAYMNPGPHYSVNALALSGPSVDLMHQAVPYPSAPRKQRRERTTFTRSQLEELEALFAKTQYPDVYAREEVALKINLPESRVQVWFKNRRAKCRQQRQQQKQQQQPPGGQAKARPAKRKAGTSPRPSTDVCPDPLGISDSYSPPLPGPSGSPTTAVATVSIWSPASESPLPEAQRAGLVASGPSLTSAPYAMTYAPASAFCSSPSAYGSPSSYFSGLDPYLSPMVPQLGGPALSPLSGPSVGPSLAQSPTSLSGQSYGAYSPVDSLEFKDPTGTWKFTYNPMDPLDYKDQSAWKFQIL
# Summary of the method: as §1
# ETV1 = ETV1 (Homo sapiens, UniProt P50549 1-477); conditions: protein: recombinant; tags: N-terminal GST; dsDNA, one strand shown
# ETV1, sequence (P50549 whole entry): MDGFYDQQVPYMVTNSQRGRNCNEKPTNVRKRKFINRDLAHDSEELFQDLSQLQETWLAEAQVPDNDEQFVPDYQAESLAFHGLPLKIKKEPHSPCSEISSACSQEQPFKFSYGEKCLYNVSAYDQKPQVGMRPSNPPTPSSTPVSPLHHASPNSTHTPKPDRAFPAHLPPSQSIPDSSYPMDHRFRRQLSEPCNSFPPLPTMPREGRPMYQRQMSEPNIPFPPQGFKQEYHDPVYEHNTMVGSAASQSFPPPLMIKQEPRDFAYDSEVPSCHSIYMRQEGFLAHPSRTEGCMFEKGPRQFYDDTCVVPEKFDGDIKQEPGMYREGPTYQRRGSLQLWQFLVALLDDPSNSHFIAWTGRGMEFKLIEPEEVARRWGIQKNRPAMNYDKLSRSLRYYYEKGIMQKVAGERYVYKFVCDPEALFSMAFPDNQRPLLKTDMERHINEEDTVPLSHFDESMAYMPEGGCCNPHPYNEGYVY
# Summary of the method: as §1
sequence,measurement,setting,value
TTATGC,binding signal,FLI1,"1.34 fold enrichment (6-mer frequency, TF over GST control)"
same,binding signal,ELK1,"1.34 fold enrichment (6-mer frequency, TF over GST control)"
same,binding signal,GABPA,"1.22 fold enrichment (6-mer frequency, TF over GST control)"
same,binding signal,ERG,"1.31 fold enrichment (6-mer frequency, TF over GST control)"
same,binding signal,ELF1,"1.15 fold enrichment (6-mer frequency, TF over GST control)"
same,binding signal,EHF,"1.43 fold enrichment (6-mer frequency, TF over GST control)"
same,binding signal,SPI1,"1.34 fold enrichment (6-mer frequency, TF over GST control)"
same,binding signal,SPIB,"1.26 fold enrichment (6-mer frequency, TF over GST control)"
same,binding signal,ELK3,"1.16 fold enrichment (6-mer frequency, TF over GST control)"
same,binding signal,FEV,"1.24 fold enrichment (6-mer frequency, TF over GST control)"
same,binding signal,ETV5,"1.3 fold enrichment (6-mer frequency, TF over GST control)"
same,binding signal,HSF1,"1.58 fold enrichment (6-mer frequency, TF over GST control)"
same,binding signal,SPIC,"1.55 fold enrichment (6-mer frequency, TF over GST control)"
same,binding signal,ELF4,"1.31 fold enrichment (6-mer frequency, TF over GST control)"
same,binding signal,ELK4,"1.33 fold enrichment (6-mer frequency, TF over GST control)"
same,binding signal,ETV2,"1.22 fold enrichment (6-mer frequency, TF over GST control)"
same,binding signal,ELF3,"1.48 fold enrichment (6-mer frequency, TF over GST control)"
same,binding signal,CRX,"2.28 fold enrichment (6-mer frequency, TF over GST control)"
same,binding signal,ETV1,"1.32 fold enrichment (6-mer frequency, TF over GST control)"
